KB-3-1 cytotox: qHTS assay for MDR1-selective chemotherapeutics: Primary screen using the parental adenocarcinoma cell KB-3-1; KB-3-1 viability, CellTiter-Glo ATP luminescence, 72 h; Potency, µM (doses to about 46.1 µM), actives largely listed as cytotoxic; actives 1.4% (n = 400,000); AID 1347075, 2019; further: nearly all actives have a fitted effect of over 60% in size
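Cells are dispensed, compounds pinned in, plates held at 37 °C for 72 h, then CellTiter-Glo is added and luminescence read after 10 minutes. Cell line: parental KB-3-1 in phenol-red-free DMEM, 10% FBS.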
KB-V1 cytotox: qHTS assay for MDR1-selective chemotherapeutics: Primary screen using the drug-selected MDR subline cells KB-V1. KB-V1 MDR cells viability, CellTiter-Glo, 72 h. Potency, µM (titrated, usually from 46.1 µM), hits mostly cytotoxic. actives 3.4% (n = 400,000). AID 1347076, 2019; further: nearly all actives have a fitted effect of over 60% in size
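KB-V1 cells (P-gp-expressing MDR subline of KB-3-1) in phenol-red-free DMEM with 10% FBS were exposed to library compounds over a concentration series for 72 h at 37 degrees C. Viability read by CellTiter-Glo luminescence; concentration-effect curves fitted after normalization.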
DT40 TDP1 no CPT: qHTS for Inhibitors of human tyrosyl-DNA phosphodiesterase 1 (TDP1): qHTS in cells in absence of CPT | DT40 Tdp1-/- hTDP1 cells, no CPT, ATP luminescence, 48 h | Potency, µM (titrated, usually from 46.2 µM), inactives show at the highest dose activity change, negative = growth inhibition, hits mostly inhibitors | actives 15% (n = 420,000) | AID 686978, 2013; further: nearly all actives have a fitted effect of over 55% in size
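DT40 Tdp1-/-;hTDP1 cells, no CPT (DMSO vehicle only), 400 cells/well; compounds pin-transferred; ≥48 hr, 37 °C; CellTiter-Glo 30 min RT dark, luminescence read.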
HT1080 IDH1KD tx: qHTS for induction of synthetic lethality in tumor cells producing 2HG: qHTS for the HT-1080-IDH1KD cell line; Potency, µM (series often up to 46.1 µM), without a hit: top-dose activity, negative = toxicity, most hits filed as cytotoxic; actives 2% (n = 360,000); HT-1080 IDH1 knockdown viability, ATP luminescence, 48 h;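 further: 0% = DMSO wells and -100% = cell-free medium wells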
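Luminescent ATP read-out (CellTiter-Glo, 10 min at room temperature) after 48 h compound exposure at 37 °C gave viability of IDH1-knockdown HT-1080 cells. Activity was normalised to DMSO and cell-free wells, then fitted as concentration-response curves.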
TDP1 cell CPT: qHTS for Inhibitors of human tyrosyl-DNA phosphodiesterase 1 (TDP1): qHTS in cells in presence of CPT; chicken DT40 Tdp1-/-;hTDP1 cells + 20 nM CPT, ATP luminescence, 48 h; Potency, µM (titrated, usually from 46.2 µM), inactives show top-dose activity change, negative = growth inhibition, most hits filed as inhibitors; actives 12% (n = 420,000); AID 686979, 2013; further: nearly all actives have a fitted effect of over 55% in size
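Chicken DT40 Tdp1-/- cells stably complemented with human TDP1 were seeded at 400 cells/well in medium containing 20 nM camptothecin, exposed to pin-transferred compounds, and grown at 37 °C for at least 48 hr. Viability was read as ATP luminescence.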
HT1080NT lethal: qHTS for induction of synthetic lethality in tumor cells producing 2HG: qHTS for the HT-1080-NT fibrosarcoma cell line | Potency, µM (titrated, usually from 46.1 µM), for inactives: top-dose activity, negative = less viability, most hits filed as cytotoxic | HT-1080-NT fibrosarcoma viability, CellTiter-Glo ATP luminescence, 48 h | AID 686970, 2013 | actives 1.6% (n = 360,000);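 further: NT is the 2HG producing partner of a matched IDH1 knockdown line; 0% = DMSO-treated cells and -100% = media-only wells without cells; nearly all actives have a fitted effect of over 55% in size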
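Luminescent CellTiter-Glo readout after 48 hours of compound exposure at 37 degrees C defined viability of HT-1080-NT cells. Activity was normalized to DMSO wells and cell-free media wells; concentration-response curves were fitted and assigned curve classes.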
An asterisk follows results filed as active; i = inactive; ? = inconclusive; / = no result shown; [ ] = another dose, or the depositor's remark. Compounds with a hit are over-represented: about 19% of the library has one in this group of screens. The call rests on the fitted dose curve; in most records, active means well fitted curve in the direction sought with a large enough effect; inconclusive means small, poorly fitted or top-dose-only effect, or another doubt; inactive means no such curve, though single readings can be large; an effect the other way counts as inactive or inconclusive. Unless noted, on the % scale 0 is the no-effect control and ±100 the full control effect; potency means the concentration at half of the fitted maximal effect.

SMILES	KB-3-1 cytotox	KB-V1 cytotox	DT40 TDP1 no CPT	HT1080 IDH1KD tx	TDP1 cell CPT	HT1080NT lethal
Cc1ccc(NC(=O)N2CCCC2C(=O)Nc2c(C)cc(C)cc2C)cc1 (stereo unspecified)	i	i	-12%	0%	-1%	14%
CC(C)C[C@H](NC(=O)c1[nH]cnc1C(=O)N[C@@H](Cc1ccccc1)C(=O)OCc1ccccc1)C(=O)OC(C)(C)C	i	?	21µM*	-21%	21µM*	?
Cc1nnc(C)n1/N=C/c1ccccn1	i	i	1%	12%	-1%	11%
O=C(CCC1N=C2c3ccccc3N=C(SCC(=O)Nc3ccccc3F)N2C1=O)NCc1ccco1 (stereo unspecified)	i	i	-12%	/	-2%	/
O=C(c1ccc(S(=O)(=O)NCC2CCCO2)cc1)N1CCc2ccccc21 (stereo unspecified)	?	?	21µM*	-1%	21µM*	-2%
COc1cccc(C(=O)Nc2ccc(S(=O)(=O)NCc3ccco3)cc2)c1	i	i	?	-10%	?	-2%
CC1CC(Nc2ccccc2)c2ccccc2N1C(=O)c1ccco1 (stereo unspecified)	i	?	15µM*	?	23µM*	?
CC1CCCN(c2ccc(C(=O)Nc3ccc4c(c3)OCO4)cc2[N+](=O)[O-])C1 (stereo unspecified)	i	i	21µM*	?	?	-10%
CCCCCCCCN1C(=O)[C@H](CC(=O)N2CCCC2)C[C@@]2(C(=O)OC)CC(C)(C)CC=C12	?	?	?	?	9.2µM*	?
c1ccc2c(c1)ccc1[nH]c3c(c12)CCCC3	?	?	?	-22%	-20%	-10%
COc1cc(NC(C)CCc2ccccc2)cc(OC)c1OC (stereo unspecified)	i	?	10µM*	-5%	13µM*	1%
Cc1cc(C)cc(C(=O)N/N=C/c2ccoc2)c1	i	?	24%	?	-3%	-26%
CS(=O)(=O)NCCCNc1ccc(Cl)cc1[N+](=O)[O-]	i	i	-24%	1%	-5%	3%
Cc1c(C(=O)NCc2ccccn2)sc2nc(-c3ccc(F)cc3)cn12	?	i	?	?	?	-4%
COCCn1c(SCC(=O)c2[nH]c(C)c(C(C)=O)c2C)nc2ccccc21	i	16µM*	?	8%	?	6%
O=C(NCc1ccccc1)C(c1ccc(C(F)(F)F)cc1)n1c(=O)c(-c2ccco2)nc2ccccc21 (stereo unspecified)	i	?	21µM*	-28%	?	-22%
COC(=O)c1ccc(/C=C/c2c(-c3ccc(OC)cc3)oc3ccc(N4CCOCC4)cc23)cc1	?	?	23µM*	10%	?	1%
O=C(NCCc1ccccc1)c1ccc(-c2cccnc2)c2ccoc12	i	i	15µM*	-2%	?	?
Cc1ccccc1Cn1c(CCCNC(=O)C2CCCCC2)nc2ccccc21	i	i	15µM*	/	18µM*	/
O=C(N=C1SC2CS(=O)(=O)CC2N1c1ccc(Cl)c(Cl)c1)C1CCCO1 (stereo unspecified)	i	?	18%	1%	2%	-1%
O=C(CCNC(=O)c1ccccc1Cl)Nc1cccc(S(=O)(=O)N2CCOCC2)c1	i	i	4%	2%	-13%	1%[9.24 µM]

Screening data as filed in PubChem.
